What all share (set-up): species or system human, MV4-11 + K-562 + COLO205 + SK-N-BE2 + OVCAR-8
Assay [1] concerns AXL. The conditions noted are these: read-out: apparent Kd, n = 1.
Assay [2] deals with CSK. The following applies: read-out: apparent Kd, n = 1.
The test system of assay [3] is EPHA1. The conditions noted are these: read-out: apparent Kd, n = 1.
The subject of assay [4] is EPHB3. The following applies: read-out: apparent Kd, n = 1.
The subject of assay [5] is FYN. The conditions noted are these: read-out: apparent Kd, n = 1.
Assay [6] concerns LYN. The following applies: read-out: apparent Kd, n = 1.
Assay [7] concerns MTOR. The following applies: read-out: apparent Kd, n = 1.
The test system of assay [8] is PIK3CG. The conditions noted are these: read-out: apparent Kd, n = 1.
In assay [9] the test system is RIPK2. The conditions noted are these: read-out: apparent Kd, n = 1.
Assay [10] concerns ULK1. The conditions noted are these: read-out: apparent Kd, n = 1.
The test system of assay [11] is CDC42BPA. The conditions noted are these: read-out: apparent Kd; compound concentrations: 100 nM and 1000 nM (sheet 'Samples'), CATDS: 3.9597453798327397E-3; n = 1.
For assay [12], the system named is CDC42BPG. The following applies: read-out: apparent Kd, compound concentrations: 100 nM and 1000 nM (sheet 'Samples'), n = 1.
The test system of assay [13] is CDK2. The conditions noted are these: read-out: apparent Kd; compound concentrations: 100 nM and 1000 nM (sheet 'Samples'), CATDS: 5.1697348126272004E-3; n = 1.
Assay [14] concerns CDK9. The following applies: read-out: apparent Kd; compound concentrations: 100 nM and 1000 nM (sheet 'Samples'), CATDS: 4.5836362442514197E-3; n = 1.
Assay [15] concerns IRAK3. The conditions noted are these: read-out: apparent Kd, n = 1.
The subject of assay [16] is PRKG1. The following applies: read-out: apparent Kd, n = 1.
The subject of assay [17] is ROCK1. The conditions noted are these: read-out: apparent Kd, compound concentrations: 100 nM and 1000 nM (sheet 'Samples'), n = 1.
The subject of assay [18] is TGFBR2. The following applies: read-out: apparent Kd, n = 1.
For assay [19], the system named is PDGFRB. The conditions noted are these: read-out: apparent Kd; compound concentrations: 100 nM and 1000 nM (sheet 'Samples'), CATDS: 3.4568718881872497E-2; n = 1.
Where [20] appears, read: compound concentrations:100 nM and 1000 nM (sheet 'Samples').

Read-outs that look alike come from different tables or passages of the source.

In the case of `O=C1NC(=O)C(N2CCc3ccccc32)=C1c1ccccc1Cl` [SB-373598], the potency estimated from few doses in [1] (setting [20]) is 775 nM; in [2] (setting [20]), 273 nM; in assay [3] (setting [20]), 207 nM; in assay [4] (setting [20]), 549 nM; in assay [5] (setting [20]), 250 nM; in [6] (setting [20]) it was 210 nM. The potency estimated from few doses in assay [7] (setting [20]) is 461 nM; in assay [8] (setting [20]), 1110 nM; in [9] (setting [20]), 273 nM; in assay [10] (setting [20]) it was 305 nM.
As to `Cc1ccc2c(-c3ccncc3)c(-c3ccc(F)cc3)nn2c1.Cl` [GW461484A], the potency estimated from few doses in assay [2] (setting [20]) was 893 nM; in assay [3] (setting [20]), 643 nM; in assay [4] (setting [20]), 1960 nM; in assay [5] (setting [20]), 1170 nM; in assay [6] (setting [20]), 1010 nM; in [7] (setting [20]), 571 nM.
For the compound `Cn1ncc2c(N)ncnc21` [SKF-18267], the potency estimated from few doses in assay [1] (compound concentrations: 100 nM and 1000 nM (sheet 'Samples'), CATDS: 4.1647880989247304E-3) was 1210 nM; in assay [11], 1370 nM; in assay [12] (CATDS: 5.4078712502347798E-3), 700 nM; in assay [13], 762 nM; in assay [14] it was 974 nM; in [2] (compound concentrations: 100 nM and 1000 nM (sheet 'Samples'), CATDS: 4.6419413759929496E-3), 948 nM. Moreover, the potency estimated from few doses in assay [3] (compound concentrations: 100 nM and 1000 nM (sheet 'Samples'), CATDS: 6.5055673029188101E-3) was 506 nM; in assay [4] (compound concentrations: 100 nM and 1000 nM (sheet 'Samples'), CATDS: 3.3263666790724102E-3), 2290 nM; in assay [5] (compound concentrations: 100 nM and 1000 nM (sheet 'Samples'), CATDS: 7.0897882723323898E-3), 440 nM; in assay [15] (compound concentrations: 100 nM and 1000 nM (sheet 'Samples'), CATDS: 5.6966714044827602E-3), 636 nM; in [6] (compound concentrations: 100 nM and 1000 nM (sheet 'Samples'), CATDS: 5.9641678427723097E-3), 586 nM; in assay [7] (compound concentrations: 100 nM and 1000 nM (sheet 'Samples'), CATDS: 1.26439105920185E-2), 192 nM. The potency estimated from few doses in assay [8] (compound concentrations: 100 nM and 1000 nM (sheet 'Samples'), CATDS: 9.5970287600273298E-3) is 280 nM; in assay [16] (compound concentrations: 100 nM and 1000 nM (sheet 'Samples'), CATDS: 4.7487342618258797E-3), 904 nM; in assay [17] (CATDS: 4.4818399275614899E-3), 1020 nM; in assay [10] (compound concentrations: 100 nM and 1000 nM (sheet 'Samples'), CATDS: 3.78452040785661E-3) it was 1550 nM.
As for `O=C1N=C(NCCc2ccc(Cl)cc2)S/C1=C\c1ccc2ncccc2c1` [RO4498479-000], the potency estimated from few doses in assay [1] (compound concentrations: 100 nM and 1000 nM (sheet 'Samples'), CATDS: 1.04698651204191E-2) was 500 nM; in assay [2] (compound concentrations: 100 nM and 1000 nM (sheet 'Samples'), CATDS: 1.24616497834408E-2), 349 nM; in [3] (compound concentrations: 100 nM and 1000 nM (sheet 'Samples'), CATDS: 1.45728088711572E-2), 262 nM; in assay [4] (compound concentrations: 100 nM and 1000 nM (sheet 'Samples'), CATDS: 7.7760925850710602E-3), 1110 nM; in assay [5] (compound concentrations: 100 nM and 1000 nM (sheet 'Samples'), CATDS: 1.0262385049400099E-2), 523 nM; in assay [6] (compound concentrations: 100 nM and 1000 nM (sheet 'Samples'), CATDS: 9.5944426584782493E-3), 613 nM. For the same compound, the potency estimated from few doses in assay [8] (compound concentrations: 100 nM and 1000 nM (sheet 'Samples'), CATDS: 8.5012457956318496E-3) is 843 nM; in assay [9] (compound concentrations: 100 nM and 1000 nM (sheet 'Samples'), CATDS: 1.0901360132345101E-2) it was 458 nM; in [10] (compound concentrations: 100 nM and 1000 nM (sheet 'Samples'), CATDS: 1.00048929217101E-2), 555 nM.
`CCn1c(-c2nonc2N)nc2c(C#CC(C)(C)O)nc(OC[C@@H](N)c3ccccc3)cc21` [GSK938890A]: in [16] (compound concentrations: 100 nM and 1000 nM (sheet 'Samples'), CATDS: 5.6529109044468798E-2), the potency estimated from few doses is 866 nM.
For the compound `Cl.NCc1ccc(-c2nc(-c3ccc(Cl)c(O)c3)c(-c3ccncc3)[nH]2)cc1` [SB-476429-A], the potency estimated from few doses was 22.7 nM in assay [9] (setting [20]) and 1200 nM in assay [18] (setting [20]).
Turning to `Cc1ccc(Nc2ccnc(Nc3ccc4c(c3)CS(=O)(=O)C4)n2)cc1O.Cl` [GW579362A], the potency estimated from few doses in assay [15] (compound concentrations: 100 nM and 1000 nM (sheet 'Samples'), CATDS: 4.4859937900589397E-2) was 446 nM; in [9] (compound concentrations: 100 nM and 1000 nM (sheet 'Samples'), CATDS: 5.8804795040806997E-2), 261 nM; in assay [18] (compound concentrations: 100 nM and 1000 nM (sheet 'Samples'), CATDS: 0.33092190258733201), 13.2 nM.
In the case of `CC(C)N1CCC(n2cnc(-c3ccc(F)cc3)c2-c2ccnc(N)n2)CC1` [SB-223132], the values for the potency estimated from few doses in assay [2] (setting [20]), in [4] (setting [20]) and in assay [9] (setting [20]) were 898 nM, 1410 nM and 559 nM, respectively.
With `CNC(=O)c1ccccc1Nc1nc(Nc2ccc(N3CCOCC3)cc2)ncc1Cl.Cl` [GSK1576028A], the potency estimated from few doses in assay [1] (setting [20]) was 732 nM; in assay [5] (setting [20]), 369 nM; in [15] (setting [20]), 3.81 nM; in assay [6] (setting [20]) it was 1010 nM; in assay [10] (setting [20]), 1420 nM.
On to `Cl.Nc1c(C(=O)c2cccc(C#CCN3CCCCC3)c2)cnn1-c1ccc(F)cc1` [RO1154461-001], for which the potency estimated from few doses in assay [2] (compound concentrations: 100 nM and 1000 nM (sheet 'Samples'), CATDS: 1.25977312115917E-2) was 877 nM; in assay [3] (compound concentrations: 100 nM and 1000 nM (sheet 'Samples'), CATDS: 1.62394808146854E-2) it was 463 nM; in assay [4] (compound concentrations: 100 nM and 1000 nM (sheet 'Samples'), CATDS: 1.0883176780773701E-2), 1390 nM; in [9] (compound concentrations: 100 nM and 1000 nM (sheet 'Samples'), CATDS: 1.2186963927709901E-2), 966 nM.
With `CCn1c(-c2nonc2N)nc2c(C#CC(C)(C)O)nc(OCCNC)cc21.Cl` [GSK949675A], the potency estimated from few doses in [16] (setting [20]) is 1370 nM.
`CCn1c(-c2nonc2N)nc2c(C#CCN)ncc(OCCCN)c21.O=C(O)C(F)(F)F` [GSK561866B]: the potency estimated from few doses in assay [17] (CATDS: 8.4465602866789904E-2) was 1010 nM.
Take `CCn1c(-c2nonc2N)nc2c(-c3ccccc3)ncc(OCCCN)c21.CCn1c(-c2nonc2N)nc2c(-c3ccccc3)ncc(OCCCN)c21.O=C(O)C(F)(F)F.O=C(O)C(F)(F)F` [GSK260205A]: the potency estimated from few doses is 187 nM in assay [12] (CATDS: 6.3279699360334701E-2) and 808 nM in [19].

These data come from article PMC11062922 (Nature Chemical Biology, 2023).
